Sampled rows, rich in hits. Any-hit rate of the full collection: about 2.6%.
A549 viability = kills or reduces viability of A549 cells in Nrf2 counter-screen | AID 504648 | A549 ARE-Fluc cells, CellTiter-Fluor viability, 18-24 h | Potency, µM (highest dose often 46 µM), without a hit: top-dose activity change, negative = cytotoxicity, actives largely listed as inhibitors | 390,000 compounds, 0.16% hits; note: potency is the fitted concentration of half-maximal effect; % is set by controls: 0 for no effect and ±100 for the full control effect
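A549 ARE_Fluc cells in 5% FBS OPTI-MEM were exposed to compounds in concentration-response for 18-24 h at 37 deg C. Viability was read by CellTiter-Fluor fluorescence (Ex 405/Em 525) after 30 min, before the luciferase read.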
TCR act = T cell receptor activation. primary human leukocytes, anti-CD3, IL-2 HTRF, 48 h. Potency, µM (doses to about 9.22 µM), for the others: at the highest dose activation of IL-2 secretion, most hits filed as activators. 330,000 tested, under 10 active. AID 504894; note: % of control where 0% means no effect
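Readout: HTRF IL-2, Eu-cryptate/d2 antibody pair, 320nm excitation, 665nm emission. Stimulus: a-CD3 beads, no co-stimulation. Cells: primary human leukocytes. Exposure: 48 hr with compound.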
A-T KAP1 phos = potential ataxia-telangiectasia treatment; Potency, µM (series often up to 57.5 µM), inactives show at the top dose activation, hits mostly activators; AID 485349; F2112 A-T fibroblasts, KAP-1 phosphorylation AlphaLISA; neocarzinostatin DNA damage 30 min before lysis; 320,000 compounds, 0.19% hits; note: potency is the fitted concentration of half-maximal effect; % of control where 0% means no effect; nearly all actives have a fitted effect of over 45% in size
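hTERT-immortalized A-T patient fibroblasts (F2112), 500 cells/well in OPTI-MEM, 1% FBS, got compounds for 60 min, then NCS for 30 min at 37C. Lysates were then assayed for phospho-KAP-1 by AlphaLISA (anti-pKAP1 donor, anti-KAP1 acceptor beads), 6 hr at 25C.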
CCT modulator = changes cytosolic chaperonin activity. purified chaperonin ATPase assay, HTRF ADP detection, 30 min. activity change, % (concentration not given with the values), hits read low. 360,000 compounds, 0.3% hits; in the data active = activity change below about -30%; note: % is set by controls: 0 for no effect and ±100 for the full control effect
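First, chaperonin was dispensed at 40 nM or 20 nM final depending on batch activity. Next, compounds were pinned at 76 uM and ATP added at 10 uM. After 30 min at 37 °C, ADP detection reagents ran 30 min at ambient temperature.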
Nrf2 ARE act = activators of Nrf2 (ARE) signaling. AREc32 ARE-luciferase reporter (MCF7-derived line), luminescence, 24 h. Potency, µM (series often up to 46.1 µM), inactives show at the highest dose activation, actives largely listed as activators. 410,000 compounds, 0.31% hits. AID 624171; note: potency is the fitted concentration of half-maximal effect; % of control where 0% means no effect; nearly all actives have a fitted effect of over 65% in size
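Each well held 1000 AREc32 cells, which were incubated with compound for 24 hr at 37 deg C after overnight attachment, and ARE reporter activity was quantified by firefly luciferase luminescence.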
Nrf2 inh = Nrf2 pathway inhibition. A549 ARE-Fluc reporter, luciferase luminescence, 18-24 h. Potency, µM (doses to about 46 µM), for inactives: at the highest dose activity change, negative = inhibition, most hits filed as inhibitors. 360,000 compounds, 2.1% hits. AID 504444; note: potency is the fitted concentration of half-maximal effect; % is set by controls: 0 for no effect and ±100 for the full control effect; nearly all actives have a fitted effect of over 60% in size
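A549 ARE_Fluc cells, 5000/well, 5% FBS OPTI-MEM; compounds in dose-response, 18-24 h at 37 °C/5% CO2; CellTiter-Fluor viability read (Ex 405/Em 525), then BugLite luciferase luminescence = Nrf2 activity.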
The depositor's hits bear a star; ? = inconclusive; nt = not tested or not shown; [ ] = remark or other dose. Unless noted, calls come from the whole dose curve; as a rule, active = well fitted curve in the direction sought with a large enough effect; inconclusive = small, poorly fitted or top-dose-only effect, or another doubt; inactive = no such curve, though single readings can be large; an effect the other way counts as inactive or inconclusive.

SMILES | A549 viability | TCR act | A-T KAP1 phos | CCT modulator | Nrf2 ARE act | Nrf2 inh
Cc1cc(C)n(-c2ccc(NN=C(C#N)C#N)cc2)n1 | -10% | 1% | -5% | 0 | 3% | ?
CCOP(=O)(CCP(=O)(OCC)OCC)OCC.C[CH2][Sn]([Cl])([Cl])[CH2]C | 16µM* | 9% | nt | -4 | -2% | ?
CCCNS(=O)(=O)c1ccc(OCC(=O)N2CCN(Cc3ccc4c(c3)OCO4)CC2)c(C)c1 | 4% | -1% | 0% | -1 | 7% | 12µM*
COc1cccc(C(=O)N/N=C(/c2ccccc2)c2ccccn2)c1 | ? | -9% | 6% | -1 | 0% | 10µM*
COC(=O)C1=C(c2ccc3ccccc3c2)C[C@@H]2CC[C@H]1N2C(=O)NCc1ccc(F)cc1 | -18% | 13% | -3% | -2 | 0% | ?
COC(=O)C1=C(c2ccc(-c3ccccc3)c(F)c2)C[C@@H]2CC[C@H]1N2C(=O)NCCCOC(C)C | -23% | -2% | 8% | -3 | 0% | 16µM*
Cn1c(=O)oc2cc(S(=O)(=O)N3CCc4ccccc43)ccc21 | 8% | -5% | 1µM* | -5 | -1% | ?
CSc1cccc(CNC(=O)C2CCC(=O)N(Cc3cccc(C(F)(F)F)c3)C2)c1 (centres undefined) | -1% | -1% | 5% | -1 | 0% | ?
O=c1cccc2n1CC1CC2CN(Cc2cccc(Cl)c2Cl)C1 (centres undefined) | -4% | 2% | 3% | 2 | 2% | 21µM*
CC(C)c1ccc(N=Nc2c(O)[nH]c(=O)[nH]c2=O)cc1 | -17% | 4% | 8% | 0 | 3% | -29%
Oc1c(Cl)c(Cl)c(Cl)c(Cl)c1Cl | -1% | 5% | nt | -3 | 1% | 23µM*
N#CC(C#N)=NNc1ccc([N+](=O)[O-])cc1 | 21µM* | -1% | -6% | 2 | 8% | -3%
CC(C)c1ccc(Cc2cnc(NC(=O)c3ccc4c(c3)CC(c3ccccc3)OC4=O)s2)cc1 (centres undefined) | -7% | nt | nt | nt | -2% | ?
O=C(CC1CCCCC1)c1c(O)c2ccccc2oc1=O | -29% | -3% | -4% | 0 | 3% | ?
Cc1cccc(N2C(=O)CSC23C(=O)N(CC(=O)Nc2cccc(Cl)c2)c2ccccc23)c1 (centres undefined) | -24% | nt | nt | nt | 0% | ?
COC(=O)C1=C(c2ccc(OCc3ccccc3)cc2)C[C@@H]2CC[C@H]1N2C(=O)NCCN1CCOCC1 | 2% | 1% | 1% | 0 | 0% | 1%
Cc1ccc(-n2c(/C=C/c3ccc4c(c3)OCO4)nc3ccccc3c2=O)cc1 | nt | 0%[46.1 µM] | 6% | nt | nt | nt
CCCC(C)c1nnc(NC(=O)CCS(=O)(=O)c2ccccc2)s1 (centres undefined) | 1% | 4% | -6% | 0 | 22µM* | 1%
CCN(CC)c1ccc(C=NN2CCCCCC2)cc1 | -2% | 6% | nt | -2 | 3% | ?
COc1cc(NC(=O)c2cc3cc4ccc(C)cc4nc3o2)cc(OC)c1OC | -4% | nt | nt | nt | -1% | ?
C#CCN1CCN(c2cccc(C(F)(F)F)c2)CC1 | -1% | 2% | 9% | -2 | 0% | 15%
On1ccccc1=S | -12% | 4% | 15% | -3 | -3% | ?
O=C(c1ccc2c(c1)N(Cc1c(F)cccc1Cl)C(=O)c1ccccc1S2)N1CCC2(CC1)OCCO2 | ? | nt | nt | nt | 0% | 21µM*
CC1(C)Cc2c(c(N3CCOCC3)nc3sc4c(NCc5ccccc5)nnnc4c23)CS1 | -2% | -4% | 0% | -2 | -1% | 2.6µM*
CCS(=O)(=O)Nc1ccc(C2=NN(C(=O)c3ccco3)C(c3ccc(Cl)o3)C2)cc1 (centres undefined) | -3% | 0%[46.1 µM] | 19% | 0 | 7% | ?
CCOc1ccc2nc(N=Nc3c(O)[nH]c(=S)[nH]c3=O)sc2c1 | 23µM* | 1% | -8% | 0 | 0% | 18%
O=c1[nH]c(=S)[nH]c(O)c1N=Nc1ccc(S(=O)(=O)N2CCc3ccccc32)cc1 | -4% | -8% | -8% | 0 | 8.9µM* | 20%
Cc1ccccc1OCCN=Cc1c(O)n(C)c(=O)n(C)c1=O | -16% | -1% | 3% | -3 | 1% | 21µM*

Assay outcomes deposited in PubChem BioAssay by National Center for Advancing Translational Sciences (NCATS).
